Experimental data from PubChem BioAssay (EPA / NIEHS).
Several values for one entry are separate records, joined by “and”; a condition that tells them apart may be missing. Equal values may be shown once. Some compounds were tested as several samples or in several runs, with calls that do not always agree. Activity calls are given as the source filed them. How the source made its calls: active means hit-call score of the fitted dose curve at least 0.9, where 1 is the maximum; inactive means score below 0.9.

Key:
Details in all cases: mRNA level, 48 h; actives raise or lower the signal
[1] = read-out: Insulin-like growth factor-binding protein 1 (IGFBP1), IGFBP1 (gene 3484); test: LTEA_HepaRG_IGFBP1: Life Technologies and Expression Analysis (LTEA) Assay for Insulin-like growth factor-binding protein 1 (IGFBP1) using HepaRG (AID 2283508)
How it was run: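 qRT-PCR mRNA read-out (TaqMan, Fluidigm array), normalised to three housekeeping genes; HepaRG cells, 48 h exposure, 8-pt half-log series from 100 uM, 0.5% DMSO vehicle; bidirectional curve fit vs DMSO baseline.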

[2] = read-out: Interleukin 6 (IL6), IL6 (gene 3569); test: LTEA_HepaRG_IL6: Life Technologies and Expression Analysis (LTEA) Assay for Interleukin 6 (IL6) using HepaRG (AID 2283509)
How it was run: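 Differentiated human HepaRG cells, plated 48 h then switched to serum-free induction medium, were exposed in duplicate for 48 h to eight half-log concentrations up to 100 uM in 0.5% DMSO. IL6 mRNA measured by qRT-PCR, normalized to ACTB/GAPDH/POLR2A.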

[3] = read-out: Interleukin 6 Receptor (IL6R), IL6R (gene 3570); test: LTEA_HepaRG_IL6R: Life Technologies and Expression Analysis (LTEA) Assay for Interleukin 6 Receptor (IL6R) using HepaRG (AID 2283510)
How it was run: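 Readout is IL6R transcript level by TaqMan qRT-PCR, normalized to three housekeeping genes and fitted bidirectionally against 0.5% DMSO controls. Human HepaRG cells received chemicals for 48 h in serum-free induction medium, highest concentration 100 uM.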

[4] = read-out: Potassium channel subfamily K member 1 (KCNK1), KCNK1 (gene 3775); test: LTEA_HepaRG_KCNK1: Life Technologies and Expression Analysis (LTEA) Assay for Potassium channel subfamily K member 1 (KCNK1) using HepaRG (AID 2283511)
How it was run: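 Differentiated human HepaRG cells in serum-free induction medium were exposed in duplicate for 48 h to 8 half-log concentrations up to 100 uM in 0.5% DMSO. KCNK1 mRNA was measured by TaqMan qRT-PCR, normalized to ACTB, GAPDH and POLR2A, and fitted bidirectionally versus DMSO.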

[5] = read-out: Keratin 19 (KRT19), KRT19 (gene 3880); test: LTEA_HepaRG_KRT19: Life Technologies and Expression Analysis (LTEA) Assay for Keratin 19 (KRT19) using HepaRG (AID 2283512)
How it was run: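 HepaRG, 48 h chemical exposure, 8-pt half-log CRC from 100 uM, 0.5% DMSO vehicle, duplicates. Readout: TaqMan qRT-PCR of KRT19 mRNA, housekeeping-normalized (ACTB/GAPDH/POLR2A). Bidirectional fit vs DMSO baseline.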

[6] = read-out: JUN Transcription Factor, JUN (gene 3725); test: LTEA_HepaRG_JUN: Life Technologies and Expression Analysis (LTEA) Assay for JUN Transcription Factor using HepaRG (AID 2283513)
How it was run: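 Cells plated 48 h, medium switched to serum-free induction medium, then dosed 48 h (100 uM top, half-log dilutions, 0.5% DMSO). RNA isolated; JUN measured by qRT-PCR against three housekeeping genes; gain or loss fitted relative to DMSO.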

[7] = read-out: Lipase C (LIPC), LIPC (gene 3990); test: LTEA_HepaRG_LIPC: Life Technologies and Expression Analysis (LTEA) Assay for Lipase C (LIPC) using HepaRG (AID 2283514)
How it was run: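 Differentiated human HepaRG cells in serum-free induction medium were exposed in duplicate for 48 h to eight concentrations (top 100 uM, half-log steps, 0.5% DMSO). LIPC mRNA was quantified by TaqMan qRT-PCR, normalized to ACTB, GAPDH and POLR2A, with bidirectional fitting versus DMSO.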

[8] = read-out: Lipoprotein lipase (LPL), LPL (gene 4023); test: LTEA_HepaRG_LPL: Life Technologies and Expression Analysis (LTEA) Assay for Lipoprotein lipase (LPL) using HepaRG (AID 2283515)
How it was run: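 Differentiated human HepaRG cells in serum-free induction medium were exposed in duplicate for 48 h to eight half-log concentrations (top 100 uM) in 0.5% DMSO. LPL mRNA was quantified by TaqMan qRT-PCR, normalized to ACTB, GAPDH and POLR2A.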

[9] = read-out: MicroRNA 122 (MIR122), gene 406906; test: LTEA_HepaRG_MIR122: Life Technologies and Expression Analysis (LTEA) Assay for MicroRNA 122 (MIR122) using HepaRG (AID 2283516); further: the transcript read is the microRNA miR-122
How it was run: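 HepaRG plated 48 h, switched to serum-free induction medium, then treated in duplicate for 48 h (100 uM top, half-log steps, 0.5% DMSO vehicle). RNA isolated, qRT-PCR performed, concentration-response fitted both directions relative to DMSO.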

[10] = read-out: matrix metalloproteinase-10 (MMP10), MMP10 (gene 4319); test: LTEA_HepaRG_MMP10: Life Technologies and Expression Analysis (LTEA) Assay for matrix metalloproteinase-10 (MMP10) using HepaRG (AID 2283517)
How it was run: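 HepaRG, collagen I, ~100,000 cells/well; serum-free induction medium; 48 h exposure, duplicate, 8-pt half-log to 100 uM, 0.5% DMSO. Readout: TaqMan qRT-PCR, normalized to ACTB/GAPDH/POLR2A; bidirectional fit vs DMSO.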

Measured: AC50

O=C(c1ccc(OCCN2CCCCC2)cc1)c1c(-c2ccc(O)cc2)sc2cc(O)ccc12
inactive: [3] | [4] | [5] | [7] | [9]
active: [1] 75.6 µM | [2] 75.9 µM | [6] 82.6 µM | [8] 80.4 µM | [10] 78.7 µM

CC/C(=C(\c1ccccc1)c1ccc(OCCN(C)C)cc1)c1ccccc1
inactive: [3] | [5] | [7] | [8] | [9]
active: [1] 65.9 µM and 57 µM | [2] 71.4 µM and 92.3 µM | [3] 93.4 µM | [5] 11.2 µM | [6] 74.6 µM and 89.2 µM | [7] 93.9 µM | [8] 76.5 µM | [10] 75 µM and 50 µM

C#C[C@]1(O)CC[C@H]2[C@@H]3CCc4cc(O)ccc4[C@H]3CC[C@@]21C
inactive: [1] | [2] | [3] | [4] | [5] | [6] | [7] | [8] | [9] | [10]

COC(=O)c1ccc(C(=O)OC)cc1
inactive: [1] | [2] | [3] | [4] | [5] | [6] | [7] | [8] | [9] | [10]

C[C@]12CC[C@@H]3c4ccc(O)cc4CC[C@H]3[C@@H]1CC[C@@H]2O
inactive: [1] | [2] | [3] | [4] | [5] | [6] | [7] | [8] | [9] | [10]

C=C(C)C(N)=O
inactive: [1] | [2] | [3] | [4] | [5] | [6] | [7] | [8] | [9] | [10]

CCCCOCCOCCO
inactive: [1] | [2] | [3] | [4] | [5] | [6] | [7] | [8] | [9] | [10]
